Assay outcomes (PubChem BioAssay)
In the library only some 11% were active in any assay of this set; here they are far more common.
Pf growth 96h – P. falciparum growth inhibition at 96 hours. P. falciparum luciferase reporter growth, 96 h. Potency, µM (highest dose often 28.7 µM), most hits filed as inhibitors. actives 6.9% (n = 320,000)
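Compounds incubated with erythrocytes infected by luciferase-expressing P. falciparum (2% hematocrit, 0.05% parasitemia final) for 96 hours, 37 C in 5% CO2. Growth inhibition scored as decreased luciferase luminescence.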
HCV inh – blocks hepatitis C virus. Huh7.5.1 HCVcc-Cre infection, luciferase reporter, 44 h. Potency, µM (highest dose often 41.8 µM), most hits filed as inhibitors. actives 3.4% (n = 340,000). AID 651820
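A cell-based infection assay in which seeded cells (1,000 per well) receive test compound after 4 h, are inoculated with HCVcc-Cre at approximately 0.5 moi, and are incubated 44 h before luminescence detection.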
AmpC inh detg – blocks E. coli AmpC beta-lactamase in detergent assay | Potency, µM (highest dose often 114 µM), most hits filed as inhibitors | P00811 | AmpC hydrolysis of nitrocefin, absorbance 480 nm, 0.01% Triton | actives 0.041% (n = 370,000); also: nearly all actives have a fitted effect of over 25% in size
Target sequence (P00811 whole entry, looked up): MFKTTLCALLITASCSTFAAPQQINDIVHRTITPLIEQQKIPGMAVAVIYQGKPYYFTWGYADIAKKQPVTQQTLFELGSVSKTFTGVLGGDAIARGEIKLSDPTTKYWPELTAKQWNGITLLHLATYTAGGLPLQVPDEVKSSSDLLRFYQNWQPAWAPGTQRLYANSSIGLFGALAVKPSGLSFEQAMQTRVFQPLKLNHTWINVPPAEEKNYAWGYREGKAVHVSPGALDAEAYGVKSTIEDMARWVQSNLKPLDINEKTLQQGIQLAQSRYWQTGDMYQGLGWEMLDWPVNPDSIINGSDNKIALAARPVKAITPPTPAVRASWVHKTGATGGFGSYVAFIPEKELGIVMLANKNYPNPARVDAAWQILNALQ
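20 mM phosphate pH 7.0 + 0.01% (detergent screen) or 0.0001% Triton X-100; 5.3 nM AmpC reagent; cpd preinc 15 min RT; nitrocefin (800 uM stock) to start; A480 q20 s × 4 min; Activity was normalised to no-enzyme and no-compound control wells.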
AMA1-RON2 inh – disrupts binding of P. falciparum AMA1 to RON2; AlphaScreen AMA1-biotinylated RON2 peptide binding; Potency, µM (titrated, usually from 58.2 µM), actives largely listed as inhibitors; actives 0.2% (n = 360,000); also: nearly all actives have a fitted effect of over 45% in size
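AMA1 (3D7) with his tag at 25 nM final met compounds first, then biotinylated RON2 peptide at 25 nM; detection used donor plus acceptor beads, 10 µg/mL apiece, read by AlphaScreen after 30 min at room temperature.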
Pf growth 48h – P. falciparum growth inhibition at 48 hours (one generation) | P. falciparum luciferase growth in erythrocytes, 48 h | Potency, µM (titrated, usually from 28.7 µM), hits mostly inhibitors | actives 5.9% (n = 310,000)
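Firefly luciferase activity from engineered P. falciparum reports growth; inhibitors lower the luminescent signal. Cultures contained 2% hematocrit erythrocytes at 0.1% final parasitemia.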
AmpC no deterg – AmpC beta-lactamase inhibition without detergent | P00811 | AmpC nitrocefin hydrolysis, absorbance 480 nm, 0.0001% Triton | Potency, µM (top dose mostly 57.1 µM), actives largely listed as inhibitors | actives 0.52% (n = 330,000) | AID 485341; also: nearly all actives have a fitted effect of over 20% in size
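AmpC (5.3 nM in the dispensed reagent) in 20 mM phosphate pH 7.0 with 0.01% (detergent screen) or 0.0001% Triton X-100 was preincubated with compounds for 15 min at room temperature. Nitrocefin was then added from an 800 uM solution, and hydrolysis was followed at 480 nm.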
Hits are given with their value; – = inactive; ? = inconclusive; · = no result shown; [ ] = dose if it differs, or a comment. Calls follow the shape of the dose curve; as a rule, active = well fitted curve in the direction sought with a large enough effect; inconclusive = small, poorly fitted or top-dose-only effect, or another doubt; inactive = no such curve, though single readings can be large; an effect the other way counts as inactive or inconclusive.

SMILES | Pf growth 96h | HCV inh | AmpC inh detg | AMA1-RON2 inh | Pf growth 48h | AmpC no deterg
CCOC(=O)[C@H]1[C@H]2COc3ccc(Cl)cc3[C@@H]2N2C(=O)c3ccc(F)cc3NC(=O)[C@@]12C | ? | – | – | – | 12µM | –
Cc1ccc(-c2csc(Nc3ccccc3)[n+]2CCc2ccccc2)cc1 | 2.1µM | – | – | ? | 12µM | –
CCOc1ccc(CNC(=O)CN2N=C(c3ccccc3)CCC2=O)cc1OC | · | · | – | · | · | ·
CC1CN(c2nc3ccccn3c(=O)c2C=O)CC(C)O1 (stereo unspecified) | 11.7µM | – | – | – | – | –
O=C(Nc1ccc(S(=O)(=O)N2CCCC2)cc1)c1cccs1 | ? | – | – | – | ? | –
COc1ccc(-c2csc(Nc3ccc(S(N)(=O)=O)cc3)n2)cc1 | · | 5µM | – | – | – | –
Cc1ccc(-n2c(O)c(/C=C3/C(c4ccccc4)=Nc4ccccc43)c(=O)[nH]c2=O)cc1 | 7.4µM | ? | – | – | 8.3µM | –
O=C(NC1CC(=O)N(c2cccc(F)c2)C1)c1ccc(Br)o1 (stereo unspecified) | · | · | – | · | · | ·
S=C(Nc1ccc(Oc2ccccc2)cc1)N1CCOCC1 | 1.2µM | – | – | – | – | –
O=C(Nc1ccc(N2CCOCC2)cc1)c1ccc([N+](=O)[O-])o1 | – | ? | ? | – | – | –
O=C(Nc1ccccc1N1CCOCC1)c1ccccc1[N+](=O)[O-] | – | – | – | – | – | –
CCCOc1cccc(C2c3c(oc4cc(C)c(C)cc4c3=O)C(=O)N2CCCN2CCOCC2)c1 (stereo unspecified) | · | · | – | · | · | ·
COc1ccccc1N1CCN(C(c2ccc(Cl)cc2)c2nnnn2C(C)(C)C)CC1 (stereo unspecified) | ? | ? | ? | – | 6.57µM | –
Cc1nn(C)c(C)c1S(=O)(=O)N1CCC(C(=O)NC2CCCCCC2)CC1 | 5.2µM | – | ? | – | – | –
Cc1ccc(Cl)cc1NC(=O)c1ccccc1OCC(=O)Nc1ccc(Cl)cc1 | 9.3µM | – | – | – | ? | –
COc1ccc(Cn2ccc3nc(C)c(C(=O)N4CCN(c5cccc(OC)c5)CC4)cc3c2=O)cc1 | · | · | – | · | · | ·
COc1ccc(NC(=O)Nc2cc(C)cc(C)c2)cn1 | – | – | – | – | – | –
CCOc1ccc(C(c2c(NC(=O)c3ccccc3)sc(C)c2C)N2CCN(CCO)CC2)cc1 (stereo unspecified) | 5.2µM | ? | – | – | ? | –
COc1ccccc1N1CCN(C(=O)c2cccc(S(=O)(=O)N3CCCCCC3)c2)CC1 | ? | ? | – | – | 13.1µM | –
CCOC(=O)c1ccc(-c2c(-c3ccccc3OC)oc3ccccc23)cc1F | 3.29µM | – | – | – | ? | –
COc1cccc2c1OC[C@@H](CO)[C@H]2N(C)C(=O)Nc1ccccc1 | – | – | – | – | ? | –
O=C(Nc1ccc(-c2nc3ccccc3o2)cc1)c1ccc2c(c1)OCO2 | ? | ? | – | – | ? | ·
O=C(Nc1cccc(C(=O)N2CCCCC2)c1)c1ccc(Cl)cc1 | 2.08µM | ? | – | – | – | –
O=C(C1CCC(Cn2c(=S)[nH]c3ccccc3c2=O)CC1)N1CCOCC1 (stereo unspecified) | – | – | – | – | – | –
CCCNC(=O)c1nn2c(C(F)(F)F)cc(-c3ccccc3)nc2c1Cl | – | ? | – | – | ? | –
SMILES | Pf growth 96h | HCV inh | AmpC inh detg | AMA1-RON2 inh | Pf growth 48h | AmpC no deterg
CC(=O)N1c2ccccc2CC1C(=O)N1CCN(c2cc(Cl)ccc2C)CC1 (stereo unspecified) | · | · | – | · | · | ·
CCn1c(=O)c2cc(C(=O)NCCc3cc(OC)ccc3OC)sc2c2ccccc21 | · | · | – | · | · | ·
C=C(C)C(O)Cc1c(OC)ccc(C(=O)/C=C/c2ccc(O)cc2)c1O (stereo unspecified) | · | ? | · | – | · | –
COc1ccccc1COCC(O)CN1CCN(S(=O)(=O)c2cccc(F)c2)CC1 (stereo unspecified) | – | – | – | ? | – | –
COc1ccc(/C(C)=N/OC/C(O)=C(\C#N)c2nc3ccccc3[nH]2)c(OC)c1 | ? | – | – | – | – | 14µM
Cc1cc(C(=O)CSc2n[nH]c(N)n2)c(C)n1-c1ccccc1 | · | 11.2µM | – | – | – | –
CCCNC(=O)C1CCN(S(=O)(=O)c2c(C)noc2/C=C\c2ccc(OC)cc2)CC1 | ? | – | – | – | · | –
COc1ccc(NC(=O)CNC(=O)Cn2ccc3ccccc3c2=O)cc1OC | · | · | – | · | · | ·
CC(C)(C)CC(C)(C)c1cc(Cc2cc(C(C)(C)CC(C)(C)C)cc(-n3nc4ccccc4n3)c2O)c(O)c(-n2nc3ccccc3n2)c1 | – | · | · | · | – | ·
CCOc1ccc(NC(=O)CN(C)S(=O)(=O)c2ccc3c(c2)c(=O)n(C)c(=O)n3C)cc1 | · | · | – | · | · | ·
O=C(COc1cccc(C(F)(F)F)c1)NCC(c1cccs1)N1CCOCC1 (stereo unspecified) | 15µM | ? | – | – | 13µM | –
Cc1ccc(S(=O)(=O)N2CCN(C(=O)CCc3c[nH]c4ccccc34)CC2)cc1 | ? | – | – | – | ? | –
CCOC(=O)C1CCCN(c2nc3c(S(=O)(=O)c4ccc(CC)cc4)nnn3c3ccsc23)C1 (stereo unspecified) | · | · | – | · | · | ·
COC(=O)c1cc(-c2ccc3c(c2)OCO3)nc2ccccc12 | 0.41µM | ? | ? | – | – | –
CCOc1ccc(N2C(=O)c3cccnc3C2=O)cc1 | 1.9µM | – | – | – | – | –
O=C(CN1CCCCC1)Nc1cccc(-n2cnnn2)c1 | ? | – | – | – | – | 0.14µM
CC(C)CNC(=O)c1ccc(Cl)c(Cl)c1 | – | – | – | – | – | ·
COc1ccccc1CNC(=O)C(NS(=O)(=O)c1ccc2c(c1)CCN2C(C)=O)C(C)C (stereo unspecified) | · | · | – | · | · | ·
Cc1ccc(CN2CCSc3ccc(C(=O)NC4CCN(Cc5ccccc5)CC4)cc32)cc1 | – | 8.9µM | ? | ? | ? | –
Cc1cc(N)n(-c2ncnc3scc(-c4ccc(Cl)cc4)c23)n1 | ? | – | – | – | ? | –
COc1ccccc1NS(=O)(=O)c1cccc(C(=O)NC2CCN(Cc3ccccc3)CC2)c1 | 3.7µM | ? | – | – | 10µM | –
N#C/C(=C\c1ccc([N+](=O)[O-])o1)c1nc2ccccc2[nH]1 | – | ? | – | – | – | –
Cc1cc2c(cc1S(=O)(=O)Nc1cccc(F)c1)n(C)c(=O)c(=O)n2C | ? | – | – | – | – | –
C=CCN1C(=Nc2cccnc2)SCC1(O)c1ccc(C)cc1 (stereo unspecified) | – | · | – | · | 3.29µM | –
CCN(CC)C(=O)CSc1ncnc2sc(-c3ccccc3)cc12 | · | 12.6µM | – | – | – | –
COc1cccc(CNC(=O)c2cccc(-n3c(C)nc4cccnc43)c2)c1OC | · | · | – | · | · | ·
CS(=O)(=O)N1CCN(c2ccccc2NC(=O)c2ccc3ccccc3c2)CC1 | ? | ? | – | – | 11.7µM | –
O=C(CSc1nc2ccc(NC(=O)c3ccccc3C(=O)O)cc2s1)Nc1ccc(F)c([N+](=O)[O-])c1 | – | – | – | – | – | 18µM
